Hits are enriched below; roughly 3% of the tested compounds scored in any of these assays.
Shn3 inh set2: reduction of Shn3 3'UTR firefly luciferase signal, primary screen, Schnurri-3 inhibitor project, cell-based, Clone20 osteoblasts, set 2; Clone20 osteoblast Shn3 3'UTR firefly luciferase, 24 h; inhibition, % at 12.5 µM; hit rate 0.52% among 360,000;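 active = mean inhibition of at least 75% with every replicate also reaching 75%; inconclusive = mean inhibition at least 75% but some replicate below; inactive = mean inhibition below 75%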;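 note: 0% = median of neutral control wells and 100% = pilot-screen positive control compound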
EWS-Fli inh: EWS/Fli-driven NR0B1 reporter inhibitors, primary screen, A673 cells, NR0B1 luciferase, luminescence, MLPCN library; viability-normalised; inhibition, % at 12.6 µM; hit rate 0.67% among 350,000; AID 651661, 2012;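 active = mean inhibition of at least 50% after viability correction, with every replicate also passing that limit; inconclusive = mean reaches 50% but only one of two replicates passes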;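 note: firefly luciferase signal divided by Alamar Blue viability fluorescence both relative to DMSO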
MITF TRPM1 inh: inhibitors of MITF-dependent TRPM1 promoter reporter, primary screen, cell-based, SK-MEL-5, single point, luciferase | SK-MEL-5 TRPM1 promoter luciferase, 24 h | inhibition, % at 12.5 µM | hit rate 0.83% among 330,000;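 active = mean inhibition across replicates of 60% or more, whatever share of single replicates reaches that level; inconclusive = some that reach 60%, reason not given; inactive = mean inhibition across replicates below 60%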
Peg3 prom inh: Peg3 promoter-driven luciferase inhibitors, primary screen, cell-based, HeLa, luciferase luminescence; AID 588405, 2011; HeLa PEG-Prom luciferase reporter, overnight; inhibition, % at 20 µM; hit rate 1.7% among 360,000;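 active = inhibition of at least 50% at 20 µM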
PAX8 inh HTS: inhibitors of PAX8-driven TPO luciferase reporter, primary screen, RMG-I cells, single concentration; SteadyGlo, 24 h; inhibition, % at 12.6 µM; hit rate 1.2% among 360,000;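 active = mean replicate inhibition at least 60% with every replicate also reaching 60%; inconclusive = only one of the two criteria is met; inactive = mean below 60% and not all replicates reaching 60%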;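 note: luciferase light reporting Pax8 driven TPO promoter activity; plate controls were median of neutral control wells for no effect and mitoxantrone controls for full effect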
ABHD5 PLIN5 PPI: ABHD5-PLIN5 interaction inhibitors, primary screen, cell lysate, split luciferase complementation, luminescence. Split G. princeps luciferase complementation, 4 h. inhibition, % at 4 µM. hit rate 0.78% among 360,000. AID 602281, 2012;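 active = inhibition above the mean inhibition across every tested compound plus 3 SD, cut at about 22% in these data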;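 note: 0% = DMSO only wells and the 100% control is not disclosed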
ABHD5 PLIN5 conf: ABHD5-PLIN5 interaction inhibitors, confirmation, biochemical, luminescence; shares compounds with ABHD5 PLIN5 PPI; inhibition, % at 4 µM; hit rate 67% among 2,200; AID 651612, 2012; in the data active = inhibition above about 23%;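 note: 0% = DMSO vehicle wells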
HNF4 counter: HNF4 dimerization inhibitors, counter-screen for ABHD5-PLIN5 interaction inhibitor project, biochemical, split-luciferase complementation, luminescence | inhibition, % at 4 µM | shares compounds with ABHD5 PLIN5 PPI | hit rate 77% among 2,200;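 active = mean inhibition across replicate wells exceeding the computed hit threshold, cut at about 13% in these data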;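 note: light from luciferase halves that rejoin when HNF4 fusion proteins dimerize; 0% = DMSO only wells and the 100% control is not given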
Target sequence (P41235 whole entry, looked up, the tested form may be a part): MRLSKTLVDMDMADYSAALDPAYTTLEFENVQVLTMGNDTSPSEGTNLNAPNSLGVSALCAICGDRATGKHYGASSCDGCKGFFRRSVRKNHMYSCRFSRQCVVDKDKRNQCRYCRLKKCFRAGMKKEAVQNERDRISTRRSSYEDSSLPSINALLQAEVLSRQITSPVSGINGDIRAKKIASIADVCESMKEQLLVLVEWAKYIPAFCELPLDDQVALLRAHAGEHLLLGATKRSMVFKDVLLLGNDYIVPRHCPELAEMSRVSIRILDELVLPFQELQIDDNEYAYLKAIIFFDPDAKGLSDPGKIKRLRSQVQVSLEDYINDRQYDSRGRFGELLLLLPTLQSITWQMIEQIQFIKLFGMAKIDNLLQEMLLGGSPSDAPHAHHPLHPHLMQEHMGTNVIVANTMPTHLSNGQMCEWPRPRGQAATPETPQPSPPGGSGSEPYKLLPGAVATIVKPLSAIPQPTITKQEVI
Numbers without * were called inactive; ? = inconclusive; / = not tested or not shown.

SMILES	Shn3 inh set2	EWS-Fli inh	MITF TRPM1 inh	Peg3 prom inh	PAX8 inh HTS	ABHD5 PLIN5 PPI	ABHD5 PLIN5 conf	HNF4 counter
CCOc1ccc(C(=O)CC(NCc2cccs2)C(=O)O)cc1 (stereo not given)	-5.4	2.1	8.6	-6.8	8.1	56.7*	90.7*	110.4*
CC(C)(C)NC(=O)C(c1ccncc1)N(Cc1ccco1)C(=O)c1ccc(-c2ccccc2)[nH]1 (stereo not given)	-21.0	-28.2	12.2	-12.5	-13.6	30.1*	31.4*	43.5*
O=c1cc(CCl)nc2sc3ccccc3n12	11.3	-0.3	-9.9	18.2	-7.8	1.8	/	/
COc1ccccc1C=CC(=O)C=Cc1ccccc1OC	51.9	39.0	74.3*	98.8*	16.8	32.3*	72.4*	44.7*
CC(=O)O[C@@H]1C[C@H]2C(C)(C)C(=O)C=C[C@]2(C)[C@H]2CC[C@@]3(C)[C@H](c4ccoc4)OC(=O)[C@H]4O[C@]43[C@@]21C	-3.6	12.9	12.3	31.2	75.3*	27.2*	43.4*	29.6*
COc1ccc(-n2nnnc2S(=O)(=O)CC(=O)N2CCCCC2)cc1	91.8*	-0.9	73.9*	102.8*	42.9	53.6*	75.4*	83.1*
COc1cccc(/C=C/C(=O)c2ccc(C)c([N+](=O)[O-])c2)c1	-4.7	10.4	-6.8	-1.1	2.7	55.5*	102.1*	105.4*
CCOc1ccccc1NC(=O)/C=C/c1ccccc1[N+](=O)[O-]	-18.2	/	-12.8	-67.3	-27.9	-1.4	/	/
N#CC(C#N)=Cc1ccc(-c2ccc(S(=O)(=O)N=C(N)N)cc2)o1	-29.7	9.4	-0.3	-9.6	-16.6	27.6*	41.1*	34.8*
NC1=NC[C@H](Cc2ccc(O)cc2)N1CCCCC1CCCCC1	76.6	17.6	42.6	-0.5	43.5	16.2	/	/
Cc1ccccc1C(=O)NCC(=O)OC(C)C(=O)NCc1ccco1 (stereo not given)	7.1	3.3	5.6	6.9	-3.1	25.3*	5.5	1.9
C(=C\c1ccccc1)/CSc1nnc(-c2ccccn2)n1Cc1ccco1	-4.4	/	31.4	-7.8	/	34.1*	21.4	44.0*
COc1cccc(N2CCc3c(C)nc4ccc(Cl)cc4c32)c1	-3.7	10.6	13.0	47.2	28.8	6.0	/	/
C=C1C(=O)[C@]23C[C@H]1CC[C@H]2[C@]1(C)[C@@H](OC(C)=O)CC[C@@](C)(C(=O)OC)[C@H]1C[C@@H]3OC(C)=O	95.5*	61.4*	/	98.7*	116.7*	55.9*	70.7*	97.9*
O=C(C[C@H]1C=C[C@@H](NS(=O)(=O)c2ccc(F)cc2)[C@H](CO)O1)NC1CCCCC1	/	0.0	/	/	8.4	/	/	/
CC1(C)Cc2c(C#N)c(NC3CCCCC3)nc(-c3ccco3)c2CO1	-41.9	/	12.7	-5.2	/	34.2*	32.9*	41.1*
CCOC(=O)c1c(C)oc(=O)c(CC)c1O	-4.8	-8.0	/	1.2	7.7	4.0	/	/
COCC(=O)N(C)C[C@H]1Oc2cc(-c3cncnc3)ccc2S(=O)(=O)N([C@@H](C)CO)C[C@@H]1C	/	-4.0	/	/	/	/	/	/
C=C1C(=O)OC2CC1C(O)CC(C)=CCCC(C)=CC(O)CC2C (stereo not given)	96.2*	4.4	95.1*	97.8*	100.8*	54.5*	81.2*	61.2*
O=C(c1ccco1)N1CCN(C(=O)c2cnn3c2NC(c2cccs2)CC3C(F)(F)F)CC1 (stereo not given)	-4.3	-8.0	8.2	6.6	/	1.4	/	/
Cc1cccc(-n2cnc3c(c2=O)c2nc4ccccc4nc2n3Cc2ccco2)c1	3.7	/	5.2	19.5	/	30.1*	47.5*	69.8*
O=c1c2c3c(sc2nc(NCCO)n1CCc1ccccc1)CCCCC3	-11.9	/	12.1	-13.6	-3.3	-15.8	/	/
O=C1C=CC2C3C(=O)N(c4ccccc4)C(=O)C3C1N2Cc1ccccc1 (stereo not given)	?	59.8*	95.8*	102.1*	8.1	90.3*	100.3*	103.1*
CO[C@@H]1CN(C)C(=O)c2cc(NC(=O)C3CCC3)ccc2OC[C@H](C)N(CC2CCCCC2)C[C@H]1C	/	13.4	/	/	10.7	/	/	/
CC(C)NC(=O)N[C@@H]1CC[C@H](CCNC(=O)C2CC2)O[C@H]1CO	/	-5.2	/	/	-6.4	/	/	/
SMILES	Shn3 inh set2	EWS-Fli inh	MITF TRPM1 inh	Peg3 prom inh	PAX8 inh HTS	ABHD5 PLIN5 PPI	ABHD5 PLIN5 conf	HNF4 counter
O=C(NCc1cccnc1)/C(=C/c1ccc(-c2ccc(Cl)cc2)o1)S(=O)(=O)c1ccccc1	91.7*	69.0*	93.1*	100.8*	/	79.6*	97.4*	88.1*
CN1C(=O)c2cc(NC(=O)c3ccc(F)cc3)ccc2OC[C@@H]2O[C@H](CC(=O)NCC3CC3)CC[C@@H]21	/	-2.0	/	/	10.9	/	/	/
C[C@H]1CN([C@@H](C)CO)C(=O)c2cc(NS(=O)(=O)c3ccccc3)ccc2O[C@@H]1CN(C)C(=O)Nc1ccc(F)cc1	/	/	/	/	-3.8	/	/	/
COC(=O)c1ccc(CCc2cc(O)c(Br)cc2O)cc1	-11.9	26.3	-2.6	-17.9	-26.0	92.6*	21.1	48.2*
C[C@@H]1CN([C@H](C)CO)C(=O)Cc2cc(NC(=O)Nc3ccccc3)ccc2O[C@@H]1CN(C)Cc1ccc(-c2ccccc2)cc1	/	-6.0	/	/	10.5	/	/	/
CCOc1ccc(OCCC(=O)N(CCC2=CCCCC2)c2c(N)n(Cc3ccccc3)c(=O)[nH]c2=O)cc1	24.3	6.0	8.4	29.4	-0.6	-6.3	/	/
COCc1cc(CNC(=O)C2CCC(=O)N(Cc3ccccc3OC)C2)[nH]n1 (stereo not given)	11.5	-7.3	2.8	18.8	/	24.4*	-0.9	-1.9
O=c1[nH]c(=O)n(Cc2ccccc2)c2c1C(C(F)(F)F)(C(F)(F)F)N=C(c1ccco1)N2	5.6	/	2.5	23.9	4.7	-1.9	/	/
Cc1noc(C)c1S(=O)(=O)Nc1ccc2c(c1)CC(=O)N([C@@H](C)CO)C[C@H](C)[C@@H](CN(C)Cc1ccc(Oc3ccccc3)cc1)O2	/	2.7	/	/	-25.9	/	/	/
Cc1ccc2nc(-c3ccco3)c(Cc3ccccc3)n2c1	-40.5	-68.6	/	-154.2	66.1*	38.1*	6.8	9.7
C#CC(=O)N(c1ccc(OC)cc1OC)C(C(=O)NC1CCCC1)c1cccs1 (stereo not given)	83.4	61.3*	101.2*	100.5*	92.7*	27.7*	39.9*	37.9*
Brc1ccc2nc(-c3ccco3)c(Cc3ccsc3)n2c1	-10.6	12.1	/	-73.3	10.8	74.7*	49.0*	91.3*
